PubChem BioAssay AID1159580 (chemical genetic matrix, 2015)
Hit rate of the full screen: of about 5,500 compounds, about 2,000 (36%) were called active. Roughly 18% stayed inconclusive and do not appear here. No stated cut-off is given here; in the data, active means normalized growth mostly below about 0.91 (no sharp cut-off); inconclusive means no clear call, values can overlap the other calls; inactive means mostly above about 0.92. Some of the results follow.

Assay: chemical genetic growth profiling, strain panel (AID 1159580);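 further: tested at 20 µM; growth read once vehicle control cultures reached saturation at 30 °C; 1 = growth at the plate median or of vehicle wells; lower values mean less growth of the strain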
Conditions: S. cerevisiae deletion strains, growth OD
[1] = locus YAL013W, strain DEP1, active compounds read low
[2] = locus YBR229C, strain ROT2, active compounds read low
[3] = locus YDL101C, strain DUN1, active compounds read low
[4] = locus YDR150W, strain NUM1, active compounds read low
[5] = locus YEL061C, strain CIN8, active compounds read low
[6] = locus YGR078C, strain PAC10, active compounds read low
[7] = locus YHR030C, strain SLT2, active compounds read low
[8] = locus YHR087W, strain rtc3, active compounds read low
[9] = locus YJR043C, strain POL32, active compounds read low
[10] = locus YJR075W, strain HOC1, active compounds read low
[11] = locus YLR039C, strain RIC1, active compounds read low
[12] = locus YLR058C, strain SHM2 (second series), active compounds read low
[13] = locus YLR085C, strain ARP6, active compounds read low
[14] = locus YLR262C, strain YPT6, active compounds read low
[15] = locus YML094W, strain GIM5, active compounds read low
[16] = locus YMR219W, strain ESC1, active compounds read low
[17] = locus YMR263W, strain SAP30, active compounds read low
[18] = locus YNL153C, strain GIM3, active compounds read low
[19] = locus YNL298W, strain CLA4 (second series), active compounds read low
[20] = locus YNL322C, strain KRE1, active compounds read low
[21] = locus YNR030W, strain Alg12, active compounds read low
[22] = locus YPL055C, strain LGE1, active compounds read low
[23] = locus YPL241C, strain CIN2, active compounds read low
[24] = locus YPR135W, strain CTF4, active compounds read low

Measured: normalized growth

O=C(NC1CCN(Cc2ccc(Cl)c(Cl)c2)CC1)c1ccccc1
active: [7] 0.641 | locus YOL006C, strain TOP1, active compounds read low 0.683
inactive: [1] 1.01 | [2] 1 | [3] 0.996 | [4] 0.977 | [5] 0.946 | [6] 1.01 | locus YGR229C, strain SMI1, active compounds read low 1 | [8] 0.987 | [9] 1.01 | [10] 1.02 | locus YKL190W, strain CNB1, active compounds read low 1 | [11] 0.94 | [12] 1.01 | [13] 0.86 | [14] 0.825 | [15] 0.889 | [16] 0.992 | [17] 0.998 | [18] 0.988 | [19] 0.986 | [20] 1 | [21] 0.96 | [22] 0.995 | [23] 0.93 | [24] 0.783

O=C(O)CSCC(=O)NC1CCN(Cc2ccccc2)CC1
inactive: [1] 1.01 | [2] 1.01 | [3] 0.997 | [4] 1.01 | [5] 1.02 | [6] 1 | [7] 1.08 | [8] 0.994 | [9] 1 | [10] 1.01 | [11] 1.02 | [12] 0.998 | [13] 0.993 | [14] 1.05 | [15] 1.02 | [16] 1.01 | [17] 0.998 | [18] 1.01 | [19] 1.03 | [20] 1.02 | [21] 1.02 | [22] 1.02 | [23] 1.04 | [24] 1
